# Of roughly 7,900 targets only a part is listed; those with a hit were picked by preference. About 0.6% of all pairs of compound and target were hits. A number with no mark means an inactive call.
# What was measured:
# Assay in all cases: log2 fold change, soluble protein after heating vs DMSO (PISA); higher = thermal stabilisation; K562 cells, 10 uM, 30 min; active = over 0.2 and 3.5 SD of the protein, either way, in both replicates (recomputed)
# [1] = compound: CS(=O)(=O)c1ccc(-c2cnc(N)c(C(=O)Nc3ccccc3)n2)cc1
# How it was run: (§1)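 Values are thermal stability changes relative to control samples and are taken from duplicates. They are stated as log2 fold changes. Before quantification by TMTpro 16plex LC-MS/MS with equalised channel sums, K562 cells at 2×10^6 cells/mL were treated with 10 μM compound for 30 min, heated in aliquots for 3 min across 48°C-58°C, pooled, extracted in PBS with 0.5% NP-40 at 4°C, and centrifuged at 21,000xg for 90 min to give the soluble supernatant.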
# [2] = compound: C[C@@H](Oc1cc(-c2cnn(C3CCNCC3)c2)cnc1N)c1c(Cl)ccc(F)c1Cl [crizotinib]
# How it was run: as §1
# [3] = compound: C[C@H](C1=CC=C(C=C1)C(=O)NC2=C3C=CNC3=NC=C2)N
# How it was run: as §1
# [4] = compound: C[C@H](Nc1ncnc2nc[nH]c12)c1cc2cccc(Cl)c2c(=O)n1-c1ccccc1 [duvelisib]
# How it was run: as §1
# [5] = compound: Cc1cc(Nc2cc(CN3CCOCC3)c3nc(C)c(Cc4ccc(Cl)cc4F)n3n2)n[nH]1 [gandotinib]
# How it was run: as §1
# [6] = compound: Cc1cc(Nc2cc(N3CCN(C)CC3)nc(Sc3ccc(NC(=O)C4CC4)cc3)n2)n[nH]1 [tozasertib]
# How it was run: as §1
# [7] = compound: Cc1cc(SCc2sc(-c3ccc(C(F)(F)F)cc3)nc2C)ccc1OCC(=O)O
# How it was run: as §1
# [8] = compound: Cc1ccc(-n2nc(C(C)(C)C)cc2NC(=O)Nc2ccc(OCCN3CCOCC3)c3ccccc23)cc1 [doramapimod]
# How it was run: as §1
# [9] = compound: Cc1ccc(C(=O)N(CCCN)[C@@H](c2nc3cc(Cl)ccc3c(=O)n2Cc2ccccc2)C(C)C)cc1 [ispinesib]
# How it was run: as §1
# [10] = compound: Cc1ccc(NC(=O)c2ccc(CN3CC[C@H](N(C)C)C3)c(C(F)(F)F)c2)cc1Nc1nccc(-c2cncnc2)n1 [bafetinib]
# How it was run: as §1
# [11] = compound: Cc1cccc(CC(=O)N2CCc3c2ccc(-c2cn(C)c4ncnc(N)c24)c3F)n1
# How it was run: as §1
# [12] = compound: Cc1cn(-c2cc(NC(=O)c3ccc(C)c(Nc4nccc(-c5cccnc5)n4)c3)cc(C(F)(F)F)c2)cn1 [nilotinib]
# How it was run: as §1
# [13] = compound: Cc1nc(Nc2n[nH]c3c2CN(C(=O)N[C@H](CN(C)C)c2ccccc2)C3(C)C)c2sccc2n1
# How it was run: as §1
# [14] = compound: Cc1nc(Nc2ncc(C(=O)Nc3c(C)cccc3Cl)s2)cc(N2CCN(CCO)CC2)n1 [dasatinib]
# How it was run: as §1
# [15] = compound: Cc1ncc(-c2ccnc(Nc3ccc(S(C)(=O)=O)cc3)n2)n1C(C)C
# How it was run: as §1
# [16] = compound: Cn1cc(-c2ccc3c(c2)CCN3C(=O)Cc2cccc(C(F)(F)F)c2)c2c(N)ncnc21
# How it was run: as §1
# [17] = compound: Cn1cc(-c2ccc3nnc(C(F)(F)c4ccc5ncccc5c4)n3n2)cn1
# How it was run: as §1
# [18] = compound: Cn1cncc1[C@@](N)(c1ccc(Cl)cc1)c1ccc2c(c1)c(-c1cccc(Cl)c1)cc(=O)n2C [tipifarnib]
# How it was run: as §1
# [19] = compound: FC(F)(F)c1ccc(/C=C/c2nc(COc3ccc(CCCCn4ccnn4)cc3)co2)cc1 [mubritinib]
# How it was run: as §1
# [20] = compound: C[C@@H]1COCCN1C2=NC(=NC(=C2)C3(CC3)S(=O)(=O)C)C4=C5C=CNC5=CC=C4
# How it was run: as §1
# UniProt Q9Y2H1, sequence (Q9Y2H1 whole entry, looked up): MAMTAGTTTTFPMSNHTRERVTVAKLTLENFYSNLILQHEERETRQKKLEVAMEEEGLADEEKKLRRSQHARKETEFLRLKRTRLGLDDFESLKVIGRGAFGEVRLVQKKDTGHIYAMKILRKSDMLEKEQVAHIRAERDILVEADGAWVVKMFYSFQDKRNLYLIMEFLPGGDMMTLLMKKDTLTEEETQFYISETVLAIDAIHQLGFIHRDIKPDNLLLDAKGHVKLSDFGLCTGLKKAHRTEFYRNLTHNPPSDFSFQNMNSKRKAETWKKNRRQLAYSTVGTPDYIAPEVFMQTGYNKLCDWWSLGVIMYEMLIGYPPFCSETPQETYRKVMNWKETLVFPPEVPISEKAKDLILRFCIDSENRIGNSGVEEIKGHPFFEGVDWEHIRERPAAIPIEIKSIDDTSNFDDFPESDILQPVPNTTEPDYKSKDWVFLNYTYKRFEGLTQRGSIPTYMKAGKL
# UniProt O60749, sequence (O60749 whole entry, looked up): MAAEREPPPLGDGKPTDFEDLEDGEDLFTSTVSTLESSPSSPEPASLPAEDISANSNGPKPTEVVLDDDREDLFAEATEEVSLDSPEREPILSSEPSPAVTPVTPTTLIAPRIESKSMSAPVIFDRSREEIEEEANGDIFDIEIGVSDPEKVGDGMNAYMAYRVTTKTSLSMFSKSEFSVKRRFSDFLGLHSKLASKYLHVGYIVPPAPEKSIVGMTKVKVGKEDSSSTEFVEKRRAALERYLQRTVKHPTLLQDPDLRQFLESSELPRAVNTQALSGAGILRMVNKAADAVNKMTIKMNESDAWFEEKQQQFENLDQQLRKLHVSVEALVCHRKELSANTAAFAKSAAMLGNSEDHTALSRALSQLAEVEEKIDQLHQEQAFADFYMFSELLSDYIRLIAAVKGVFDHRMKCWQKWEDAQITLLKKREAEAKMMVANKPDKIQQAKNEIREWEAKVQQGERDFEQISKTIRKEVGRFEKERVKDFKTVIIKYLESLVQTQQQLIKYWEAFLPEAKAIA
# UniProt Q9C0B7, sequence (Q9C0B7 whole entry, looked up): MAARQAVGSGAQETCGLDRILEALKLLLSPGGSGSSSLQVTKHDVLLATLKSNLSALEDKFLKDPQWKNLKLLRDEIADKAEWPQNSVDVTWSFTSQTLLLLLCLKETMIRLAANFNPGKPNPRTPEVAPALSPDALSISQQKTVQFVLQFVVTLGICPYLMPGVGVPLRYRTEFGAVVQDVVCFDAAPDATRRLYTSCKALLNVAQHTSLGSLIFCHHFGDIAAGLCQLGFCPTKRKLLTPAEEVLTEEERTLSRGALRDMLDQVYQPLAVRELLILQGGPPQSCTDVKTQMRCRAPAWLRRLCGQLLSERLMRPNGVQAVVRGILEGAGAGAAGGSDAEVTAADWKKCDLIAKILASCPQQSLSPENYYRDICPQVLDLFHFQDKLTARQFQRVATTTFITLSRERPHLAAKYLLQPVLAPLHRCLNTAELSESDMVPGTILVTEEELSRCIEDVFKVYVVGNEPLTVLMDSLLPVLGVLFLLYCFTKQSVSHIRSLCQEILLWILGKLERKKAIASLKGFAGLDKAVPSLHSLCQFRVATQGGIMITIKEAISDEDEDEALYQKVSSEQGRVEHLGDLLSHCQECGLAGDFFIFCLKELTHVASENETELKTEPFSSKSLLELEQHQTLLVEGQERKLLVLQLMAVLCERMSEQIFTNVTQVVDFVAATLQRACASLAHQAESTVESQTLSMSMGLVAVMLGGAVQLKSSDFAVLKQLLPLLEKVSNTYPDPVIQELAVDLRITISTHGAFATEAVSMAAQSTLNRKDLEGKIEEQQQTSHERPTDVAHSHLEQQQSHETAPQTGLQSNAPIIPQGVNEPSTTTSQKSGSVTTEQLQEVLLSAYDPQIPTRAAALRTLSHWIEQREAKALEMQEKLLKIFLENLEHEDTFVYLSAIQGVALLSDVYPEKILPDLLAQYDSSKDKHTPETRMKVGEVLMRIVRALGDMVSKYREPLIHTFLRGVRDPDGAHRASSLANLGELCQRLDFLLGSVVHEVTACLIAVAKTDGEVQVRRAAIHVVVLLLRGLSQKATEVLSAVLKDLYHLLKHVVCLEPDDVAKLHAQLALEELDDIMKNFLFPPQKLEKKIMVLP
# UniProt Q9H4I9, sequence (Q9H4I9 whole entry, looked up): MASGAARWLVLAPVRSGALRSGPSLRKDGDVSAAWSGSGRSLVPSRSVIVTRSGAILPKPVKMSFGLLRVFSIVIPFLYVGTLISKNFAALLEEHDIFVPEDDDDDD
# UniProt Q13247, sequence (Q13247 whole entry, looked up): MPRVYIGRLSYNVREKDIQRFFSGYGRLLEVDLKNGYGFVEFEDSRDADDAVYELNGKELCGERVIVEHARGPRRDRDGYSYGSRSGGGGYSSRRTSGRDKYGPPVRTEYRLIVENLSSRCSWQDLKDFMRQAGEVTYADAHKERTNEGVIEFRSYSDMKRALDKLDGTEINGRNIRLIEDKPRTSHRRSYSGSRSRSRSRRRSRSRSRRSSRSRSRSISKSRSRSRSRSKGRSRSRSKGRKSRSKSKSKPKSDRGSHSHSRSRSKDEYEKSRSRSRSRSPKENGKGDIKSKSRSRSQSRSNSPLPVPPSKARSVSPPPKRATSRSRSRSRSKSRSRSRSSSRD
# UniProt P12931, sequence (P12931 whole entry, looked up): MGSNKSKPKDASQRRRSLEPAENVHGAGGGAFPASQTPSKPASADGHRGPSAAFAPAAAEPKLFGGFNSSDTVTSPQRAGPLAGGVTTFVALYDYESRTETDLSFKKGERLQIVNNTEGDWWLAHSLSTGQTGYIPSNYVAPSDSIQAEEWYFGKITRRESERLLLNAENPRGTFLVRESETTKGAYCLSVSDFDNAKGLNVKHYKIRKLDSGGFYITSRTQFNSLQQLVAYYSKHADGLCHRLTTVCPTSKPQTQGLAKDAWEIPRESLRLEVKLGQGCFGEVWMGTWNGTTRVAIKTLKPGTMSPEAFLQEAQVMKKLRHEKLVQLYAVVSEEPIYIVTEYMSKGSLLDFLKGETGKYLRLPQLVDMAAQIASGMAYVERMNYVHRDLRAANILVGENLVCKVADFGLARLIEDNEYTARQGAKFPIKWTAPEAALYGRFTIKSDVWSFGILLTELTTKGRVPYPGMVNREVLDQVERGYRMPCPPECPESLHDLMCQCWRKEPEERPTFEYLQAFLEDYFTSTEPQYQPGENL
# UniProt O75494, sequence (O75494 whole entry, looked up): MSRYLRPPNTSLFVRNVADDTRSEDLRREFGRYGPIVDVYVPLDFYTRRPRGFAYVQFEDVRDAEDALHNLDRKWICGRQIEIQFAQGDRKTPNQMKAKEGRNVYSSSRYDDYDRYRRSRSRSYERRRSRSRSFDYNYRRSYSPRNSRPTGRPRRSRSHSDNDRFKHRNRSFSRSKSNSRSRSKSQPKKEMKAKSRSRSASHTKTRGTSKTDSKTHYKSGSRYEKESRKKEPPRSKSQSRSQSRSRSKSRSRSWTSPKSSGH
# UniProt Q9NVC3, sequence (Q9NVC3 whole entry, looked up): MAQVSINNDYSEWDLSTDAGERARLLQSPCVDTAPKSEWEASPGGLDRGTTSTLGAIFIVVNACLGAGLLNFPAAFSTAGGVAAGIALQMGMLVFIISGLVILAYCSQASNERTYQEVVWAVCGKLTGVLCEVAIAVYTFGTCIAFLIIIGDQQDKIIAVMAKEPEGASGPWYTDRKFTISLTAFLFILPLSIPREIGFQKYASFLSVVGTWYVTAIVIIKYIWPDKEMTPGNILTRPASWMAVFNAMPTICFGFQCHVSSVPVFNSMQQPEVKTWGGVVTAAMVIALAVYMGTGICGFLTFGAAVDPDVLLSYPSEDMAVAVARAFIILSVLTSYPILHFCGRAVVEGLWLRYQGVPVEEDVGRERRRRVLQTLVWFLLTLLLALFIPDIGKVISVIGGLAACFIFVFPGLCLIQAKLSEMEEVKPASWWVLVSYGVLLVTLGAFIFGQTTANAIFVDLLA
# UniProt Q6PCB7, sequence (Q6PCB7 whole entry, looked up): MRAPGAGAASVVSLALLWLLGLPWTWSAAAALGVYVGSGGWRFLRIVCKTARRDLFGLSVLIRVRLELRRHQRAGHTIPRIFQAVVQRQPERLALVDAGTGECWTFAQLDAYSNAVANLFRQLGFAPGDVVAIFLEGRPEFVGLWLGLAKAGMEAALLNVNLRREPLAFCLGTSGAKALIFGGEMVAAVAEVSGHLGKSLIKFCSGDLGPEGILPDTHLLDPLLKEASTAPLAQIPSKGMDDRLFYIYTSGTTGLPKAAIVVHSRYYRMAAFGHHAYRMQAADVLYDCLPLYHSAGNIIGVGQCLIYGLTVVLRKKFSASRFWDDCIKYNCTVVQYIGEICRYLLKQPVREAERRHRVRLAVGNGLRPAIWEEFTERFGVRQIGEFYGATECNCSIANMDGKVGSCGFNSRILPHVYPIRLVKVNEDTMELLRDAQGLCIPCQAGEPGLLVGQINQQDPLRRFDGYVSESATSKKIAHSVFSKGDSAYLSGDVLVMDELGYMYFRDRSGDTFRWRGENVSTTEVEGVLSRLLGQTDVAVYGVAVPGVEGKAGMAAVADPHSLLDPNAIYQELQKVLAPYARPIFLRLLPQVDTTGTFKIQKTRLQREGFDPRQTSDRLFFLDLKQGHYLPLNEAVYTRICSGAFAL
# UniProt P78383, sequence (P78383 whole entry, looked up): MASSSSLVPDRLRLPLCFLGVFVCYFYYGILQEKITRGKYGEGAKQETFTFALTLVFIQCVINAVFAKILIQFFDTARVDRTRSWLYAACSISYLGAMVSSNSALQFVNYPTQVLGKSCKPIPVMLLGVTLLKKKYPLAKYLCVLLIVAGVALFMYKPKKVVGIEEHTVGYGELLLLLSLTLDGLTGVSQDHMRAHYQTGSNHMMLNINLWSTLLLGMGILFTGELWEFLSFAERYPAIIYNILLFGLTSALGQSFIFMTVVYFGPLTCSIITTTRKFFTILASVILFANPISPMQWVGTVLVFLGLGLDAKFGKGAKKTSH
Target,log2 fold change [1],log2 fold change [2],log2 fold change [3],log2 fold change [4],log2 fold change [5],log2 fold change [6],log2 fold change [7],log2 fold change [8],log2 fold change [9],log2 fold change [10],log2 fold change [11],log2 fold change [12],log2 fold change [13],log2 fold change [14],log2 fold change [15],log2 fold change [16],log2 fold change [17],log2 fold change [18],log2 fold change [19],log2 fold change [20]
TENT5C (UniProt Q5VWP2),0.044,0.043,0.011,0.111,0.142,-0.05,0.174,0.061,0.055,-0.055,0.009,0.002,0.02,-0.122,0.005,-0.286,0.028,-0.02,0.014,–
SMDT1 (UniProt Q9H4I9),0.144,0.042,-0.035,0.026,-0.23,-0.014,0,0.054,–,-0.138,0.006,–,–,0.005,–,0.137,–,–,0.068,0.017
SLC35B4 (UniProt Q969S0),0.016,0.256,–,–,–,0.063,–,0.038,–,-0.12,–,0.027,0.016,–,0.1,–,–,–,0.032,0.048
SNX15 (UniProt Q9NRS6),0.064,0.002,0.153,-0.012,-0.061,0.063,-0.043,0.136,-0.132,0.036,0.154,-0.064,-0.17,0.206,0.002,-0.046,0.086,0.067,-0.063,–
SLC38A7 (UniProt Q9NVC3),-0.018,-0.449,-0.009,–,-0.412,0.052,–,0.035,-0.842 (active),-0.142,0.016,0.05,-0.023,–,-0.053,-0.005,0.084,0.056,-0.007,0.045
SRSF6 (UniProt Q13247),-0.021,-0.09,0.03,-0.085,-0.043,-0.08,0.059,-0.047,–,0.578,0.192,0.155,-0.813 (active),0.079,0.095,-0.251,–,0.212,-0.014,-0.195
SNX2 isoform 2 (UniProt O60749),0.135,-0.145,0.108,0.015,–,–,-0.029,0.17,–,-0.163,–,–,–,-0.097,–,0.16,–,-0.155,–,0.071
SLC35B1 isoform 2 (UniProt P78383),0.049,-0.053,-0.535 (active),0.171,–,0.075,0,-0.061,-0.043,-0.018,–,-0.065,0.052,0.142,-0.097,-0.13,-0.172,–,0.016,-0.042
SLC27A1 (UniProt Q6PCB7),0.116,0.123,-0.099,0.05,–,-0.084,0.112,0.062,0.06,0.047,–,-0.087,-0.009,-0.152,0.079,-0.053,0.046,0.094,0.431 (active),0.016
STX17 (UniProt P56962),0.197,-0.27,-0.171,-0.156,-0.026,-0.031,0.001,0.031,-0.246,-0.049,-0.028,0.028,-0.057,-0.027,-0.051,0.071,0.002,-0.012,0.074,0.025
SLC44A2 isoform 2 (UniProt Q8IWA5),0.019,0.113,-0.123,0.154,-0.017,-0.022,-0.046,0.055,0.069,0.058,-0.053,0.13,0.008,0.064,0.068,0.084,-0.076,–,0.045,0.026
SRSF10 (UniProt O75494),-0.176,0.153,0.259,-0.139,0.183,0.095,0.036,0.222,-0.172,0.044,-0.1,0.089,-0.079,0.336,0.076,-0.498,-0.173,0.215,-0.089,-0.539
STK11IP (UniProt Q8N1F8),-0.21,-0.869 (active),-0.124,-0.089,-0.002,-0.042,0.021,0.006,–,-0.06,0.111,-0.081,0.058,-0.19,0.051,-0.068,–,0.034,-0.071,-0.078
SRC isoform 2 (UniProt P12931),-0.248,-0.154,0.07,0.168,-0.056,-0.183,0.101,-0.052,-0.068,-0.054,-0.037,-0.041,-0.499,–,-0.136,0.008,-0.163,0.005,0.031,0.229
STOM (UniProt P27105),0.086,-0.005,0.182,0.011,0.268,-0.015,0.01,-0.006,-0.29,-0.01,0.043,0.039,-0.007,0.039,-0.03,-0.043,0.055,0.031,-0.008,-0.035
SYNE1 (UniProt Q8NF91),0.096,-0.132,0.104,0.103,0.109,-0.187,-0.04,0.061,-0.159,-0.051,0.008,0.021,-0.281,-0.074,-0.074,0.079,-0.098,–,0.182,-0.041
STK38L (UniProt Q9Y2H1),0.028,0.065,-0.055,-0.04,-0.105,0.003,0.116,-0.022,-0.093,-0.02,-0.065,-0.032,-0.238,-0.012,-0.03,-0.122,-0.582,–,0.081,0.069
TANGO6 (UniProt Q9C0B7),0.006,-0.123,0.366 (active),0.087,–,-0.124,0.078,-0.004,-0.085,0.033,–,-0.018,-0.066,-0.216,-0.006,0.083,-0.048,-0.067,0.042,-0.022
